Source: PubChem (several laboratories)
An excerpt weighted towards active compounds, which were near 9.3% of everything screened.
Htt clearance – clearance of mutant huntingtin inclusions, primary screen, imaging, HeLa Exon1htt(103Q)mCFP, confocal imaging; aggregate imaging; zero = plate's median compound well; inhibition, % at 1.5 µM; 47,000 tested, 0.42% active; AID 853, 2007;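 active means inhibition of aggregate fluorescence above about 70%, also judged a hit by eye on the cell image, limit read from the data, passing the limit was not always enough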;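 further: cells exposed to compound for three days before fixation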
Autofluor 339 – intrinsic fluorescence of library compounds, ex339/em460 – biochemical, MLSMR library, data from DPM-DC assay, artefact control, profiling panel; AID 709, 2007; compound autofluorescence, ex339/em460 nm, NADH buffer; hits give high values; 1 = no-compound wells, NADH background; fluorescence fold increase at 10 µM; 65,000 tested, 5.5% active;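 active means at 10 µM, mean starting fluorescence two-fold or more over control wells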;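 further: signal is the first read of a kinetic run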
NADH coupling – inhibitors of PK/LDH coupling enzymes, profiling panel, artefact control, biochemical, MLSMR library | coupled PK/LDH NADH assays, four targets | IC50, µM (doses to about 10 µM), without a hit: at the top dose inhibition | 65,000 tested, 0.02% active | AID 774, 2007;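 active means single-dose screening hits from any of four coupled enzyme assays that gave an IC50 when retested across doses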;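 further: the DPM-DC format reads NADH fluorescence rather than 340 nm absorbance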
A340 absorber – compound light absorbance at 340 nm, profiling panel, artefact control, biochemical, MLSMR library, data from PS, PMK, MK assays; 65,000 tested, under 10 active; fold change at 10 µM; compound absorbance at 340 nm, fold over control;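 active means at 10 µM dose, initial 340 nm absorbance at least 2 fold that of control wells; inactive means change under 2 fold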;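 further: initial absorbance extrapolated from kinetic A340 decline of NADH oxidation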
M1 antagonist – antagonists of rat M1 muscarinic receptor. CHO-M1 cells, Fluo-4 calcium, ACh EC80 antagonist mode; hits give low values. 64,000 tested, 3.4% active. Muscarinic acetylcholine receptor M1 (Rattus norvegicus), P08482. B-score at 10 µM. AID 628, 2007;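 active means calcium fluorescence response, raw or row-and-column corrected B-score, differing from the plate sample mean either way at a set confidence level, mostly lower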
Target sequence (P08482 whole entry, looked up): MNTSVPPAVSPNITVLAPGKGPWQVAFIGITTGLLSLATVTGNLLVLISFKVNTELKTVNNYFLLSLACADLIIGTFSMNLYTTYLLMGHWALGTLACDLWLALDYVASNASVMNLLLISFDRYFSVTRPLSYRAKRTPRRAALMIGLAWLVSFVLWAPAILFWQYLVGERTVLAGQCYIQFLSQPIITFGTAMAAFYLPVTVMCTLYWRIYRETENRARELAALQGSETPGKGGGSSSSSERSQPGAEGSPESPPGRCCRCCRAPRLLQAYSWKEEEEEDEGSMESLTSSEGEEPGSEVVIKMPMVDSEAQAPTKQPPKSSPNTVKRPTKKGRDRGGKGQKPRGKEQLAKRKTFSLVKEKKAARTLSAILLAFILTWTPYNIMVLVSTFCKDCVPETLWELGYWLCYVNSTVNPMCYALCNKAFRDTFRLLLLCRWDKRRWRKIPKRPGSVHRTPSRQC
M1 ag – M1 muscarinic receptor agonists, primary screen, CHO-M1 cells, Fluo-4 calcium, agonist mode; Fluo-4 calcium fluorescence; hits give high values; B-score at 10 µM; Muscarinic acetylcholine receptor M1; 64,000 tested, 3% active;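 active means fluorescence rise, raw or as B-score row- and column-corrected plate score, outside the 99.7% band of its plate's samples, either direction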
* hit, by the source's call.

What do the screens show for `CCCn1c(=O)c2ccccc2n2c(SCC(=O)c3ccccc3)nnc12`?
Htt clearance: -17; Autofluor 339: 1; NADH coupling: 5%; A340 absorber: 1; M1 antagonist: 2.5*; M1 ag: 2.3

What do the screens show for `COc1ccc(Cn2c3nc4ccccc4nc3c3c(=O)n(Cc4ccco4)c(C)nc32)cc1`?
Autofluor 339: 1.6; NADH coupling: 5%; A340 absorber: 1.1; M1 antagonist: 0.53; M1 ag: -0.78

How did Cn1c(=O)c2c(nc(SCCCO)n2Cc2ccccc2Cl)n(C)c1=O do in these assays?
Autofluor 339: 1.1; NADH coupling: 2%; A340 absorber: 0.99; M1 antagonist: -0.05; M1 ag: 0.45

Results for Cc1ccc(C2C3=C(CCCC3=O)Nc3nc(SCC(=O)NCc4ccco4)[nH]c(=O)c32)cc1 (configuration not stated) ?
Htt clearance: 16; Autofluor 339: 3.6*; NADH coupling: 10%; A340 absorber: 1.1; M1 antagonist: 0.75; M1 ag: 0.13

What do the screens show for `c1ccc(-n2nc3c(ccc4cnnc43)[nH]2)cc1`?
Htt clearance: -3; Autofluor 339: 4*; NADH coupling: 9%; A340 absorber: 1; M1 antagonist: -0.39; M1 ag: 1.4

What do the screens show for `O=C(Nc1ccc2c(c1)OCO2)N1CCN(c2ccccc2Cl)CC1`?
Htt clearance: 2

What do the screens show for `Cc1cc(C)c(C#N)c(=N)o1`?
Htt clearance: -64; Autofluor 339: 1.4; NADH coupling: 6%; A340 absorber: 1.1; M1 antagonist: -0.69; M1 ag: -1.5

How did COc1ccc(C(c2nnnn2C2CCCC2)N2CCc3ccccc3C2)cc1OC (configuration not stated) do in these assays?
Autofluor 339: 1; NADH coupling: 8%; A340 absorber: 0.99; M1 antagonist: 0.45; M1 ag: -0.35

Results for CCOc1ccc(S(=O)(=O)Nc2ccccc2SC)c2cccnc12 ?
Htt clearance: 13; Autofluor 339: 1.2; NADH coupling: 1%; A340 absorber: 1.1; M1 antagonist: -0.16; M1 ag: 0.38

How did Nc1ccc2oc(-c3cccc4ccccc34)nc2c1 do in these assays?
Autofluor 339: 1.9; NADH coupling: 10%; A340 absorber: 1.1; M1 antagonist: -0.25; M1 ag: 0.43

What do the screens show for `COc1ccc(-c2cc(C(F)(F)F)nc(S(=O)(=O)CCC(=O)N3CCOCC3)n2)cc1`?
Autofluor 339: 2.8*; NADH coupling: 17%; A340 absorber: 1.3; M1 antagonist: 0.79; M1 ag: -0.0068

Results for CCCNC(=O)c1c(N)n(-c2cc(OC)cc(OC)c2)c2nc3ccccc3nc12 ?
Autofluor 339: 2.5*; NADH coupling: 4%; A340 absorber: 1; M1 antagonist: -0.42; M1 ag: -1.2

Results for COc1ccc(CC(=O)NC2CC(C)(C)NC(C)(C)C2)cc1 ?
Htt clearance: -85

Results for CCC(CC)C(=O)Nc1cc(C)cc(C)c1 ?
Autofluor 339: 1.2; NADH coupling: 0%; A340 absorber: 1; M1 antagonist: 3.3*; M1 ag: -0.033

What do the screens show for `Cc1ccc(C2C3=C(CC(C)(C)CC3=O)Nc3[nH]c(=S)[nH]c(=O)c32)cc1` (configuration not stated)?
Autofluor 339: 1.1; NADH coupling: 12%; A340 absorber: 1.1; M1 antagonist: 0.056; M1 ag: 0.43

What do the screens show for `COc1ccc(C(c2nnnn2CCc2ccccc2)N2CCN(C)CC2)cc1OC` (configuration not stated)?
Autofluor 339: 1.1; NADH coupling: 6%; A340 absorber: 1; M1 antagonist: 0.3; M1 ag: -0.71

What do the screens show for `COC(=O)c1[nH]c2cccc(OC)c2c1NC(=O)CCN1CCN(c2ccccc2OC)CC1`?
Autofluor 339: 3.1*; NADH coupling: 20%; A340 absorber: 1; M1 antagonist: -0.65; M1 ag: 2.5

How did Brc1c(CSc2nc3ccccc3o2)nc2ncccn12 do in these assays?
Htt clearance: 14; Autofluor 339: 5*; NADH coupling: 10%; A340 absorber: 1; M1 antagonist: -0.72; M1 ag: 0.83

What do the screens show for `Cc1ccc2[nH]c3c(c2c1)CN(C(=O)CN1CCN(Cc2ccc4c(c2)OCO4)CC1)CC3`?
Autofluor 339: 1.1; NADH coupling: 10%; A340 absorber: 0.97; M1 antagonist: -1.6; M1 ag: 0.065
